Source: PubChem BioAssay (Tox21)
“And” between values parts separate entries of the source, which are not always exact repeats. Identical values can stand only once. Inconclusive results are not listed. The source made the active and inactive calls. Unless noted, the call rests on the fitted dose curve; in most records, active means well fitted curve in the direction sought with a large enough effect in the repeat runs; inconclusive means weak or mixed curves; inactive means no such curve, though single readings can be large; an effect the other way counts as inactive or inconclusive.

How the values were obtained:
[1] = qHTS assay to test for compound auto fluorescence at 535 nm (green) in HEK293 cells (AID 720680)
[2] = qHTS assay to test for compound auto fluorescence at 460 nm (blue) in HEK293 cell free culture (AID 720681)
Summary of the method: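 Compounds were added to cell-free DMEM with 10% FBS and fluorescence read directly. The blue channel used 405 nm excitation and 460 nm emission, with triamterene as the reference fluorophore.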

[3] = qHTS assay to test for compound auto fluorescence at 535 nm (green) in HEK293 cell free culture (AID 720682)
Summary of the method: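 Each library compound, or DMSO control, is added by pintool to medium alone, comprising DMEM and 10% FBS. Emission at 535 nm following 485 nm excitation is quantified against fluorescein.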

[4] = qHTS assay to test for compound auto fluorescence at 590 nm (red) in HEK293 cell free culture (AID 720683)
Summary of the method: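 Cell-free wells of DMEM with 10% FBS received compound, and intrinsic fluorescence was read at excitation/emission 540/590 nm. Values expressed as equivalence to Rose Bengal sodium.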

[5] = qHTS assay to test for compound auto fluorescence at 590 nm (red) in HepG2 cell free culture (AID 720684)
Summary of the method: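 Rose Bengal sodium served as the reference for red signal. Test compounds were dispensed into serum-containing MEM (10% FBS) without cells, and plates were read at 540/590 nm.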

[6] = qHTS assay to test for compound auto fluorescence at 460 nm (blue) in HepG2 cell free culture (AID 720685)
Summary of the method: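 Cell-free plates of MEM plus 10% FBS received 23 nL compound or DMSO vehicle; blue-channel (405/460 nm) intensity scored against triamterene as reference fluorophore.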

[7] = qHTS assay to test for compound auto fluorescence at 460 nm (blue) in HepG2 cells (AID 720687)
Summary of the method: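 HepG2 cells in MEM with 10% FBS, attached overnight at 37 C, were exposed to compound or DMSO for 1 hr at 37 C, 5% CO2. Blue fluorescence was read at 405/460 nm, with triamterene as reference fluorophore.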

[8] = qHTS assay to identify small molecule antagonists of the glucocorticoid receptor (GR) signaling pathway - cell viability counter screen (AID 720693); further: nearly all actives have a fitted effect of over 55% in size
[9] = qHTS assay for identifying genotoxic compounds that show differential cytotoxicity against isogenic chicken DT40 cell lines with known DNA damage response pathways - wild type cell line (AID 743012); further: nearly all actives have a fitted effect of over 60% in size; further: potency means the concentration at half of the fitted maximal effect
Summary of the method: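 Cytotoxicity in repair-proficient parental chicken DT40 cells serves as the comparator for Rad54/Ku70- and Rev3-deficient lines. Cells were exposed to compounds for 40 h at 37 C/5% CO2, and ATP-based luminescence (CellTiter-Glo) measured viability.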

[10] = qHTS assay for identifying genotoxic compounds that show differential cytotoxicity against isogenic chicken DT40 cell lines with known DNA damage response pathways - Rev3 mutant cell line (AID 743014); further: nearly all actives have a fitted effect of over 55% in size; further: potency means the concentration at half of the fitted maximal effect
[11] = qHTS assay for identifying genotoxic compounds that show differential cytotoxicity against isogenic chicken DT40 cell lines with known DNA damage response pathways - Rad54/Ku70 mutant cell line (AID 743015); further: nearly all actives have a fitted effect of over 60% in size; further: potency means the concentration at half of the fitted maximal effect
[12] = qHTS assay to identify small molecule antagonists of the androgen receptor (AR) signaling pathway - cell viability counter screen (AID 743033; further: nearly all actives have a fitted effect of over 45% in size; further: potency means the concentration at half of the fitted maximal effect)
[13] = qHTS assay to identify small molecule antagonists of the androgen receptor (AR) signaling pathway using the MDA cell line - cell viability counter screen (AID 743041; further: nearly all actives have a fitted effect of over 45% in size)
Summary of the method: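 Cytotoxicity counter screen: MDA-kb2 AR-luc cells, compound + R1881, 16 h, 37C, 0% CO2; CellTiter-Fluor added at 15.5 h, fluorescence read after 30 min.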

[14] = qHTS assay to test for compound auto fluorescence at 535 nm (green) in HepG2 cell free culture (AID 720686)
[15] = biological target: Glucocorticoid receptor (Homo sapiens) (UniProt P04150); test: qHTS assay to identify small molecule agonists of the glucocorticoid receptor (GR) signaling pathway (AID 720691; active means well fitted activation curve with a large enough effect in the signal ratio in the repeat runs, not every such curve was filed as active; the % refers to the signal ratio); details: GR-bla HeLa, beta-lactamase reporter ratio, 18 h; activation: at 62.4 µM (top of the series)
Summary of the method: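 Steps: seed GR-bla HeLa cells, incubate 4 h at 37 C/5% CO2; pin-transfer DMSO-dissolved compounds; incubate 18 h at 37 C; add LiveBLAzer B/G FRET substrate; after 2 h at room temperature, measure fluorescence.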

[16] = biological target: Glucocorticoid receptor (Homo sapiens) (UniProt P04150); test: qHTS assay to identify small molecule antagonists of the glucocorticoid receptor (GR) signaling pathway (AID 720692; active means well fitted inhibition curve with a large enough effect in the signal ratio in the repeat runs, not every such curve was filed as active; the % refers to the signal ratio)
Summary of the method: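 Antagonism was scored as loss of dexamethasone-driven (5 nM final) reporter signal in HeLa cells bearing a glucocorticoid response element–beta-lactamase construct, after 18 h compound exposure at 37 C and 2 h FRET substrate loading.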

[17] = biological target: Androgen receptor (Homo sapiens) (UniProt P10275); test: qHTS assay to identify small molecule agonists of the androgen receptor (AR) signaling pathway (AID 743036; active means well fitted activation curve with a large enough effect in the signal ratio in the repeat runs, with a control signal flat, not every such curve was filed as active; the % refers to the signal ratio)
Summary of the method: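 Following a 4 h settling period, AR-UAS-bla HEK293 cells were dosed with compounds for 16 h at 37C. A 2 h room-temperature incubation with LiveBLAzer B/G FRET substrate preceded the fluorescence measurement.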

[18] = biological target: Androgen receptor (Homo sapiens) (UniProt P10275); test: qHTS assay to identify small molecule agonists of the androgen receptor (AR) signaling pathway using the MDA cell line (AID 743040; further: nearly all actives have a fitted effect of over 20% in size)
Summary of the method: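 Luciferase read-out, ONE-Glo, 30 min RT. Cells: MDA-kb2 AR-luc, MMTV promoter with AR and GR response elements. Compound exposure 16 h, 37C, 0% CO2, after 5 h pre-incubation. qHTS agonist mode.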

[19] = biological target: Androgen receptor (Homo sapiens) (UniProt P10275); test: qHTS assay to identify small molecule antagonists of the androgen receptor (AR) signaling pathway using the MDA cell line (AID 743042; further: nearly all actives have a fitted effect of over 55% in size)
Summary of the method: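 MDA-kb2 breast carcinoma cells carrying MMTV-luciferase (AR/GR responsive) were co-treated with compounds and the agonist R1881 for 16 h at 37C. Inhibition read as ONE-Glo luminescence; CellTiter-Fluor fluorescence measured in parallel for cytotoxicity.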

[20] = biological target: Androgen receptor (Homo sapiens) (UniProt P10275); test: qHTS assay to identify small molecule antagonists of the androgen receptor (AR) signaling pathway (AID 743035; active means well fitted inhibition curve with a large enough effect in the signal ratio in the repeat runs, not every such curve was filed as active; the % refers to the signal ratio)
Summary of the method: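 Steps: seed AR-UAS-bla GripTite HEK293 cells, incubate 4 h at 37C; pin in test compound, then add agonist R1881; incubate 16 h at 37C; add LiveBLAzer B/G FRET substrate, 2 h at room temperature; read fluorescence.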

Measured: Potency

Androgen receptor (Homo sapiens), sequence (P10275 whole entry, looked up): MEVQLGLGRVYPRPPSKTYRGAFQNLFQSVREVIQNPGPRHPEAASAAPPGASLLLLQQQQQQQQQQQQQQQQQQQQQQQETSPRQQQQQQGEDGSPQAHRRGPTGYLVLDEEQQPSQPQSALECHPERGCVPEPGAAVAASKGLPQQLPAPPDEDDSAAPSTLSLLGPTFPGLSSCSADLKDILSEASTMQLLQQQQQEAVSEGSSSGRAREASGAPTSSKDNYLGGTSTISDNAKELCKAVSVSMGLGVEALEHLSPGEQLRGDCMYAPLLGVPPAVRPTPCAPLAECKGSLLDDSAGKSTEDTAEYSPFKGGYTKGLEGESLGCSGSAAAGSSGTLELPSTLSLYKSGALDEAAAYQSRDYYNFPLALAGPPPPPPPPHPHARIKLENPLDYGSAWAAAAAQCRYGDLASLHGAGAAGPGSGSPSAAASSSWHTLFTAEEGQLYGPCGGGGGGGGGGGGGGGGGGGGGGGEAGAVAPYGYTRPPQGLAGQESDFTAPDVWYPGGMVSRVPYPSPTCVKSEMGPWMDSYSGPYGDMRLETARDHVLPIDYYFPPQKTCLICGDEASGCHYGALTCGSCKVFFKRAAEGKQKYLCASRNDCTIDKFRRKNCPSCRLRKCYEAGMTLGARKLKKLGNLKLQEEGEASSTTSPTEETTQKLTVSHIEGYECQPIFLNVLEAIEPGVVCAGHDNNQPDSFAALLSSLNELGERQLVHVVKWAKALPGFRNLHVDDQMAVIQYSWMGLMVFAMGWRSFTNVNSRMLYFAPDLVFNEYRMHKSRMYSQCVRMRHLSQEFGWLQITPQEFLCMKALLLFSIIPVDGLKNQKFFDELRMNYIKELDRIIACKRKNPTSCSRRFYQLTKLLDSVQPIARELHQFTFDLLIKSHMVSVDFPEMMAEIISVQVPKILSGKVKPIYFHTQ
Glucocorticoid receptor (Homo sapiens), sequence (P04150 whole entry, looked up): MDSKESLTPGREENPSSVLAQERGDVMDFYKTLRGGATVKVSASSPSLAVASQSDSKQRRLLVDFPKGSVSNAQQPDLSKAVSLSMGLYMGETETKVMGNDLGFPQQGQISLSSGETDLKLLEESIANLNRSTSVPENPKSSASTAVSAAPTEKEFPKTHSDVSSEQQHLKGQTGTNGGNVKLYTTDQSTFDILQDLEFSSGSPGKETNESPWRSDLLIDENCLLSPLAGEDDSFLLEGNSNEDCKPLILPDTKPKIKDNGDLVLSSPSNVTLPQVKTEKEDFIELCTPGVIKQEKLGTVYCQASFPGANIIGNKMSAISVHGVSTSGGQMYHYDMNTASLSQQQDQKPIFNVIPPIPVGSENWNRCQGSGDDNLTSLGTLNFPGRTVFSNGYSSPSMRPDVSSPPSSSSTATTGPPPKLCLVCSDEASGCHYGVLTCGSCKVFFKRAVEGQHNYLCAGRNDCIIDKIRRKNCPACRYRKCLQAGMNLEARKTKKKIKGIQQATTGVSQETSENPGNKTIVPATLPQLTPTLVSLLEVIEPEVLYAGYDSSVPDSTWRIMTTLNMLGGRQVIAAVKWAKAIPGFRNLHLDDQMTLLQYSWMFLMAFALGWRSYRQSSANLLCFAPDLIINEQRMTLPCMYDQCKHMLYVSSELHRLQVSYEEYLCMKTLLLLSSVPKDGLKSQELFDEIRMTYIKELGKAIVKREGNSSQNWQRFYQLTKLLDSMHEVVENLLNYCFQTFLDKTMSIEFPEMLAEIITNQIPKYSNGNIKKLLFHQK

C=N[C@@H](C(=O)N[C@@H]1C(=O)N2[C@@H]1SC(C)(C)[C@@H]2C(=O)O)c1ccccc1
not listed: [14] | [15] | [16] | [17] | [18] | [19] | [20]
inactive: all other assays above

OCl
not listed: [6] | [16] | [17] | [18] | [19] | [20]
inactive: all other assays above

Cc1cc(-c2ccc(N=Nc3ccc4c(S(=O)(=O)O)cc(S(=O)(=O)O)c(N)c4c3O)c(C)c2)ccc1N=Nc1ccc2c(S(=O)(=O)O)cc(S(=O)(=O)O)c(N)c2c1O
active: [9] 23.7 µM | [10] 23.7 µM | [11] 11.9 µM and 23.7 µM
not listed: [6] | [13] | [17] | [18] | [19] | [20]
inactive: all other assays above

CCOC(=O)COc1ccc2c(=O)cc(-c3ccccc3)oc2c1
active: [9] 29.8 µM | [11] 29.8 µM
not listed: [14] | [17] | [18] | [19] | [20]
inactive: all other assays above

CC(C)Cc1ccc([C@H](C)C(=O)O)cc1
not listed: [14] | [17] | [18] | [19] | [20]
inactive: all other assays above

FC(F)(F)COCC(F)(F)F
not listed: [5] | [7] | [12] | [17] | [18] | [19] | [20]
inactive: all other assays above

CC1=C(/C=C/C(C)=C/C=C/C(C)=C/C=C/C=C(C)/C=C/C=C(C)/C=C/C2=C(C)CCCC2(C)C)C(C)(C)CCC1
not listed: [5] | [6] | [9] | [20]
inactive: all other assays above

CC/C=C\C/C=C\C/C=C\C/C=C\C/C=C\C/C=C\CCC(=O)O
active: [9] 26.6 µM
inactive: [1] | [2] | [3] | [4] | [6] | [14] | [7] | [15] | [8] | [13]

CCCCCCCCCC[N+](C)(CCCCCCCCCC)CCC[Si](OC)(OC)OC
inactive: [1] | [2] | [3] | [4] | [5] | [7] | [8]
active: [10] 7.7 µM | [11] 7.7 µM | [12] 43.6 µM

COc1ccc(/C=C/C(=O)O)cc1
not listed: [6] | [12] | [14] | [18]
inactive: all other assays above

C=CC(N)CCC(=O)O (stereo not drawn)
not listed: [5] | [17] | [18] | [19] | [20]
inactive: all other assays above

CSCCC(N)C(=O)O (stereo not drawn)
not listed: [5] | [9] | [12] | [17] | [18] | [19] | [20]
inactive: all other assays above

CCc1cn([C@H]2C[C@H](O)[C@@H](CO)O2)c(=O)[nH]c1=O
not listed: [5] | [17] | [18] | [19] | [20]
inactive: all other assays above

CC1(C)CCC(NC(=O)[C@@H](N)CCC(=O)O)CC1
not listed: [6] | [14]
inactive: all other assays above

COc1ccc2ccccc2c1
inactive: [1] | [2] | [3] | [5] | [6]
